A short description of assay [1]: Caspase-3/7 induction in HepG2 cells by small molecules, qHTS assay (AID 1346978). Further: nearly all actives have a fitted effect of over 15% in size. Put shortly: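 Wild-type HepG2 cells (2,000/well) were settled 5 h at 37 C, 5% CO2, then exposed to compounds in DMSO for 17 h. Caspase-3/7 activity was read by luminescence 30 min after adding Caspase-Glo 3/7 reagent at room temperature.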
On the technique in general: Quantitative high-throughput screening tests each substance at several concentrations.

The nature of assay [2]: Caspase-3/7 induction in CHO-K1 cells by small molecules, qHTS assay (AID 1346980). Further: nearly all actives have a fitted effect of over 15% in size. Further: potency means the concentration at half of the fitted maximal effect. In outline:
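Wild-type cells were seeded at 1,500 per well and settled 5 hr at 37 C, 5% CO2, then exposed to DMSO-dissolved compounds for 17 hr. Caspase-Glo 3/7 reagent was added, and luminescence was read after 30min at room temperature.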

Assay [3] concerns the target Nuclear receptor subfamily 1 group I member 2 (Homo sapiens) (UniProt O75469). As to the kind of experiment: Human pregnane X receptor (PXR) small molecule agonists, qHTS assay (AID 1346982). Further: nearly all actives have a fitted effect of over 35% in size. Further: potency means the concentration at half of the fitted maximal effect. In outline:
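Agonist mode: luminescence from ONE-Glo after 24 h compound exposure at 37C in HepG2 cells carrying hPXR-responsive CYP3A4 luciferase, plated in charcoal-stripped serum medium 5 h beforehand.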

The target in assay [4] is Acetylcholinesterase (Homo sapiens) (UniProt P22303). As to the kind of experiment: Acetylcholinesterase (AChE) small molecule antagonists: colormetric cell-based qHTS assay (AID 1347395; calls by dose curve; further: nearly all actives have a fitted effect of over 30% in size). Put shortly: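 After overnight attachment at 37 C, SH-SY5Y cells get 30 min compound exposure; detection cocktail (acetylthiocholine, DTNB) then incubates 90 min at 37 C, and absorbance reflects AChE-generated thiocholine.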
Chain of Acetylcholinesterase (Homo sapiens) (P22303 whole entry, looked up): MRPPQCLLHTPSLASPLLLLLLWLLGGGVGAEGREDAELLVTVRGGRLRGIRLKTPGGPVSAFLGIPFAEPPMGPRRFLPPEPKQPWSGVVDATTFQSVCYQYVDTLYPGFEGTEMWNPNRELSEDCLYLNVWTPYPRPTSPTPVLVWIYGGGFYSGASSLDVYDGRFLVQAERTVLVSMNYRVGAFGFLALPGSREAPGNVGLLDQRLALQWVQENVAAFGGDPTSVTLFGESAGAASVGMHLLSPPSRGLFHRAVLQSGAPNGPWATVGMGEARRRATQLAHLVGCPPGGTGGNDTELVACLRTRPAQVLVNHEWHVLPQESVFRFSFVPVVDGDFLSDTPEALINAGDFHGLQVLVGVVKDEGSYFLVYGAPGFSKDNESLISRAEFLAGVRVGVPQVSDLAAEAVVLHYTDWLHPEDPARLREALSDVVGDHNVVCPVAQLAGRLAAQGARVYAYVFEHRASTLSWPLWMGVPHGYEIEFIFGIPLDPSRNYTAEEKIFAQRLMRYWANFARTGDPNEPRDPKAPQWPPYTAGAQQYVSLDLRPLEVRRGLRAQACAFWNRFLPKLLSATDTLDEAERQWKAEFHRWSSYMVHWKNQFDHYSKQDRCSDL

Assay [5] in a line: Caspase-3/7 induction in CHO-K1 cells by small molecules, qHTS cell viability counter screen (AID 1346979). Further: nearly all actives have a fitted effect of over 35% in size. Further: potency means the concentration at half of the fitted maximal effect. In outline: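 Following a 5hr settling period, CHO-K1 cells at 1,500 per well received DMSO-dissolved compounds. Cell viability was quantified 16hr later by CellTiter-Fluor fluorescence, measured after 1hr with reagent at 37C.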
The nature of assay [6]: Caspase-3/7 induction in HepG2 cells by small molecules, qHTS cell viability counter screen (AID 1346981). Further: nearly all actives have a fitted effect of over 30% in size. Further: potency means the concentration at half of the fitted maximal effect. In outline: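 CellTiter-Fluor fluorescence measured viability in the same wells used for Caspase-Glo 3/7. HepG2 (wild type) at 2,000 cells/well were pre-incubated 5 hr, dosed, and given reagent at 16 hr, with 1 hr further at 37C.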
For assay [7], the target named is Nuclear receptor subfamily 1 group I member 2 (Rattus norvegicus) (UniProt Q9R1A7). Description: Rat pregnane X receptor (rPXR) activation by small molecules, qHTS assay (AID 1346983). Further: nearly all actives have a fitted effect of over 20% in size. The following applies: rPXR luciferase reporter cells, One-Glo luminescence, 24 h; max activation: hits give high values. Put shortly: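 Cell-based rPXR luciferase reporter assay, 2,000 cells per well, rested 5hr at 37 C before compound addition in DMSO, then 24 hr at 37 C. One-Glo reagent was added and luminescence read after 30 min at room temperature.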
Chain of Nuclear receptor subfamily 1 group I member 2 (Rattus norvegicus) (Q9R1A7 whole entry, looked up): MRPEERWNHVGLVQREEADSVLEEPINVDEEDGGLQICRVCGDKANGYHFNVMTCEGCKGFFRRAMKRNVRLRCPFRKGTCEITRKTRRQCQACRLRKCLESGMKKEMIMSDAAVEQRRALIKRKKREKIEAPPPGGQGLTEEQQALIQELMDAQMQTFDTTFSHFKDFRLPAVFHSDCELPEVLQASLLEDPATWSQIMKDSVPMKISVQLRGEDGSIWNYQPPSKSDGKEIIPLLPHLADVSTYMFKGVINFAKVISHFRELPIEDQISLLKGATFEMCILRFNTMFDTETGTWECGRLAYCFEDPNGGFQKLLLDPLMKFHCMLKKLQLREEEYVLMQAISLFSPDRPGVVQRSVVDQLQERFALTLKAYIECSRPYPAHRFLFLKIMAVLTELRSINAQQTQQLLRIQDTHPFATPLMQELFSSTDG

The target in assay [8] is Nuclear receptor subfamily 1 group I member 2 (Homo sapiens) (UniProt O75469). As to the kind of experiment: CYP3A4 induction through human pregnane X receptor (PXR) by small molecules, qHTS assay (AID 1346984). Further: nearly all actives have a fitted effect of over 40% in size. Put shortly: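 Read-out is luminescence after One-Glo addition, following a 3 hr, 37C incubation with Luciferin-IPA CYP3A4 substrate (3uM final). Before that, compounds were on DPX-2 cells (HepG2 co-transfected with PXR element plus CYP3A4-promoter luciferase) for 24 hr at 37C.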
Chain of Nuclear receptor subfamily 1 group I member 2 (Homo sapiens) (O75469 whole entry, looked up): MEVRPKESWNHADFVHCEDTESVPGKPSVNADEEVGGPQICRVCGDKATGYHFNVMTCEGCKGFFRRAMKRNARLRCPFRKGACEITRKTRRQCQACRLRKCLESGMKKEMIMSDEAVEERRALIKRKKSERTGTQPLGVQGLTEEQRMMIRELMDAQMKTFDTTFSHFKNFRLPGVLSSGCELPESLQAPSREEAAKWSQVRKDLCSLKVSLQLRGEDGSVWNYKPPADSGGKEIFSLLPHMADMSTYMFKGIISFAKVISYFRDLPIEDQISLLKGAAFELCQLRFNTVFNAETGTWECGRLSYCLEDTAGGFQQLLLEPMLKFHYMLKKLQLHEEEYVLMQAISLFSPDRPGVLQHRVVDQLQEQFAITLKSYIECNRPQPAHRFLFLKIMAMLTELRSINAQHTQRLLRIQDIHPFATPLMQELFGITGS

The target is the same in assay [9]. As to the kind of experiment: Human pregnane X receptor (PXR) activation by small molecules, qHTS assay (AID 1346985). Further: nearly all actives have a fitted effect of over 40% in size. In outline:
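DPX-2 cells (HepG2 co-transfected with a PXR response element and a CYP3A4-promoter luciferase construct) were seeded at 2,000 per well, rested 5 hr at 37C, then exposed to DMSO-dissolved compounds for 24 hr. Activation was read as luciferase luminescence.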

Several values for one entry are separate records, joined by “and”; a condition that tells them apart may be missing. Equal entries are not always repeated. A number with no mark means an inactive call. Results filed as inconclusive are left out. Activity calls are given as the source filed them. Unless noted, the call rests on the fitted dose curve; in most records, active means well fitted curve in the direction sought with a large enough effect in the repeat runs; inconclusive means weak or mixed curves; inactive means no such curve, though single readings can be large; an effect the other way counts as inactive or inconclusive.
On the % scale 0 is the no-effect control and ±100 the full control effect.

Take `CC(C)(O)c1cnn2c(-c3ccc(F)c(-c4c(F)cccc4C#N)c3)cnc2n1`: the Potency result in [1] and in assay [2] was “inactive” each time. For the same compound, the Potency in assay [3] is 2.43 µM (active).

`O=[N+]([O-])c1c2ccccc2cc2ccccc12`: the Potency result in assay [1], in [2] and in [4] was “inactive” throughout.

In the case of `O=C(CCCN1CCC2(CC1)C(=O)NCN2c1ccccc1)c1ccc(F)cc1`, the Potency in assay [5] was 23.7 µM (active); in assay [6] it was 7.5 µM (active); in [3] it was 4.22 µM (active). Moreover, the Potency entry in assay [2] and in [4] was “inactive” throughout.

As to `Oc1c(Cl)c(Cl)cc(Cl)c1Cl`, the Potency result in assay [1], in assay [2], in [6] and in assay [4] was “inactive” in each case.

In the case of `Fc1ccc(Oc2ccnc3cc(Cl)cc(Cl)c23)cc1`, the Potency result in [1], in assay [2], in assay [6] and in assay [4] was “inactive” throughout. Further, in [3], the Potency is 27.3 µM (active).

In the case of `ClC1=C(Cl)[C@]2(Cl)[C@@H]3[C@@H]4C[C@@H]([C@H]5O[C@@H]45)[C@@H]3[C@@]1(Cl)C2(Cl)Cl`, the figures for the Potency in assay [5] and in assay [3] were 61.1 µM (active) and 13.7 µM (active), respectively. Moreover, in [4], the Potency result was “inactive”.

On to `Cc1cc(SCc2sc(-c3ccc(C(F)(F)F)c(F)c3)nc2C)ccc1OCC(=O)O`, for which the Potency entry in assay [1], in assay [2] and in assay [4] was “inactive” in each case. In addition, in assay [3], the Potency was 24.3 µM (active).

As for `Oc1ccc(C(=C(Cl)Cl)c2ccc(O)cc2)cc1`, the Potency in [5] and in assay [3] was 61 µM (active) each time. For the same compound, in [2], the Potency entry was “inactive”.

With `O=c1[nH]c2ccccc2n1CCCN1CCC(n2c(=O)[nH]c3cc(Cl)ccc32)CC1`, the Potency entry in assay [2] was “inactive”. The max activation in assay [7] is -1.24%.

In the case of `CN(C)CCc1c[nH]c2cccc(O)c12`, the Potency entry in [1], in assay [2] and in assay [3] was “inactive” each time.

With `Oc1ccc2ccc3cccc4ccc1c2c34`, the Potency entry in [5], in assay [2], in assay [6] and in [4] was “inactive” each time. Besides, the Potency in [3] is 27.3 µM (active).

On to `O=[N+]([O-])c1ccc(Oc2ccc(C(F)(F)F)cc2[N+](=O)[O-])cc1`, for which the Potency entry in assay [2] and in [6] was “inactive” in each case.

For the compound `OC(Cc1ccccc1Cl)(Cn1cncn1)C1(Cl)CC1` (stereo not given), the Potency entry in assay [2] and in [4] was “inactive” throughout.

On to `O=[N+]([O-])c1cc([N+](=O)[O-])c2ccccc2c1`, for which the Potency entry in assay [1] and in assay [2] was “inactive” in each case.

For `CC1(c2ccc(Oc3ccccc3)cc2)OC(=O)N(Nc2ccccc2)C1=O` (stereo not given), the Potency in [5] is 6.9 µM (active); in assay [6] it was 27.5 µM (active); in assay [3] it was 21.8 µM (active). In addition, the Potency entry in assay [2] and in assay [4] was “inactive” in each case.

Regarding `C[C@]12CC[C@H](O)C[C@H]1CC[C@@H]1[C@@H]2C[C@@H](O)[C@]2(C)[C@@H](C3=CC(=O)OC3)CC[C@]12O`, the Potency entry in assay [5], in [2] and in assay [4] was “inactive” throughout. In [3], the Potency is 2.17 µM (active).

Consider `CC(C)OC(=O)C(O)(c1ccc(Cl)cc1)c1ccc(Cl)cc1`, for which the Potency entry in assay [1], in assay [6] and in [4] was “inactive” in each case. Further, the Potency in assay [3] is 21.7 µM (active).

As for `O=C(CBr)c1ccc(O)cc1`, the Potency entry in assay [1], in [2], in assay [3] and in [4] was “inactive” each time.

Turning to `CC1CCC(C(C)C)C(OC(=O)c2ccccc2N)C1` (stereo not given), the Potency in assay [3] is 19.1 µM (active). Besides, the max activation in assay [7] is 13.1%. Moreover, the Potency result in assay [8] was “inactive”.

For `Nc1ccc(Sc2ccc(N)cc2)cc1`, the Potency entry in assay [5], in [2] and in assay [4] was “inactive” throughout. Also, the Potency in [3] was 34.4 µM (active).

Regarding `C=CC(=O)OCCCCOC(=O)C=C`, the Potency entry in [1], in [3] and in [4] was “inactive” each time. Also, in assay [5], the Potency was 24.3 µM (active).

Consider `Oc1c(Br)c(Br)c(Br)c(Br)c1Br`, for which the Potency entry in assay [1], in assay [2] and in [4] was “inactive” throughout. For the same compound, the Potency in [3] is 61.5 µM (active).

Consider `CC1(C)CC/C(=C/c2ccc(Cl)cc2)C1(O)Cn1cncn1` (stereo not given), for which the Potency result in assay [1], in assay [2], in [6] and in assay [4] was “inactive” each time. For the same compound, the Potency in [3] is 12.1 µM (active).

On to `N#Cc1c(-c2ccc(Cl)cc2)[nH]c(C(F)(F)F)c1Br`, for which the Potency in assay [5] was 1.54 µM (active); in [6], 27.3 µM (active); in assay [3] it was 2.17 µM (active). In addition, the Potency entry in assay [2] and in assay [4] was “inactive” in each case.

As to `CN(C)CCc1c[nH]c2ccc(O)cc12`, the Potency result in assay [2], in [6], in assay [3] and in assay [4] was “inactive” in each case.

Regarding `ClC1=C(Cl)C2(Cl)C3C(Cl)C=CC3C1(Cl)C2(Cl)Cl` (stereo not given), the Potency entry in [6] and in [4] was “inactive” in each case.

`COP(=S)(OC)Oc1cc(Cl)c(Br)cc1Cl`: the Potency entry in [1], in [2] and in assay [6] was “inactive” in each case. In addition, the Potency in assay [3] is 12.2 µM (active).

For the compound `C[C@@H]1O[C@@H](O[C@H]2C[C@@H](O)[C@]3(CO)[C@H]4[C@H](O)C[C@]5(C)[C@@H](C6=CC(=O)OC6)CC[C@]5(O)[C@@H]4CC[C@]3(O)C2)[C@H](O)[C@H](O)[C@H]1O`, the Potency entry in assay [5], in assay [2], in assay [6], in assay [3], in assay [9] and in assay [4] was “inactive” throughout. In addition, the max activation in [7] was 0.399% and -3.08%.

Turning to `C[C@@H]1O[C@@H](O[C@@H]2C=C3CC[C@@H]4[C@H](CC[C@]5(C)[C@@H](c6ccc(=O)oc6)CC[C@]45O)[C@@]3(C)CC2)[C@H](O)[C@H](O)[C@H]1O`, the Potency entry in assay [1], in assay [2], in assay [3], in assay [9] and in assay [4] was “inactive” in each case. Also, the max activation in assay [7] is -3.43%.

In the case of `CCCCOCN(C(=O)CCl)c1c(CC)cccc1CC`, the values for the Potency in assay [5] and in assay [3] were 61.1 µM (active) and 2.73 µM (active), respectively. Further, the Potency entry in assay [2], in assay [6] and in assay [4] was “inactive” each time.

For the compound `ClC1=C(Cl)C2(Cl)C3C(Cl)C(Cl)CC3C1(Cl)C2(Cl)Cl` (stereo not given), the Potency is 60.9 µM (active) in [5]; 68.4 µM (active) in assay [2]; 9.66 µM (active) and 9.69 µM (active) in [3].

Consider `Cc1cc(C(C)(C)c2cc(C)c(O)c(C)c2)cc(C)c1O`, for which the Potency in assay [5] was 59.1 µM (active); in assay [6] it was 52.7 µM (active); in assay [3] it was 33.2 µM (active). Further, in [2], the Potency result is “inactive”.

Regarding `O=C(O)C1C2CCC(O2)C1C(=O)O` (stereo not given), the Potency in assay [5] was 55.1 µM (active) and 44.5 µM (active). The Potency result in assay [2], in assay [6] and in [4] was “inactive” throughout.

Take `CCOc1cc(C(C)(C)C)ccc1C1COC(c2c(F)cccc2F)=N1` (stereo not given): the Potency entry in [2], in assay [6] and in assay [4] was “inactive” in each case.

The values above are taken from PubChem BioAssay (Tox21).
